In all, about 190,000 compounds went through this assay and about 810 (0.43%) were called active. The full list was thinned out, with actives kept by preference. Values without a mark were called inactive. No stated cut-off is given here; in the data, active means inhibition above about 50%; inactive means the rest.

The target in this test is Mannose-6-phosphate isomerase (Homo sapiens) (UniProt P34949). The test is described as follows: inhibitors of human PMI, primary screen, biochemical, fluorescence intensity, coupled assay (AID 1209).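 Further: plate controls were DMSO vehicle for no effect and wells lacking substrate for full effect.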 The conditions noted are these: purified PMI enzyme, at 20 µM, hits give high values.
Sequence of Mannose-6-phosphate isomerase (Homo sapiens) (P34949 whole entry, looked up): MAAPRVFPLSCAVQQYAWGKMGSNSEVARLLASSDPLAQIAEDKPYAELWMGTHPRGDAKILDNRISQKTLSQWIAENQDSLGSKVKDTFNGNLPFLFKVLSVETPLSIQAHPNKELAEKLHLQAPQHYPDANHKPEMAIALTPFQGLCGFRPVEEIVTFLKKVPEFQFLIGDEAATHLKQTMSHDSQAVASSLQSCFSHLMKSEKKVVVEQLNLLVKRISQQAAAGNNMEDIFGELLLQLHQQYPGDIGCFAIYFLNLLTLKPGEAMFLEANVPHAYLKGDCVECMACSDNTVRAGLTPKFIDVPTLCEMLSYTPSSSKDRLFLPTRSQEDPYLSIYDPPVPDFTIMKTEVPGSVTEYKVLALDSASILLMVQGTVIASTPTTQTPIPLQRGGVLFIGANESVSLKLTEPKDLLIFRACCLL
With `Cn1cccc1C(=O)NC(=O)COC(=O)c1ccccc1O`, the inhibition is 9.4%.
With `O=[N+]([O-])c1ccc(O)c2ncccc12` the figure was -7.5%; with `Cc1sc(NC(=O)C2CCCCC2C(=O)O)c(C(N)=O)c1C` (configuration not stated), -5.3%; with `Cc1oc2c(C)c(O)ccc2c(=O)c1-c1cnn(-c2ccccc2)c1`, -14.8%.
With `O=c1c(O)c(-c2ccc(O)cc2O)oc2cc(O)cc(O)c12` the figure was -15.2%; with `OCCN1CCN(C(c2cccs2)c2ccc3cccnc3c2O)CC1` (configuration not stated), 50.8% (active).
For `Cc1ccc(-c2n[nH]c(=S)n2/N=C/c2ccncc2)cc1` the value was -12%; for `O=C(CSc1nnnn1C1CCCC1)Nc1cccc(NC(=O)c2ccco2)c1`, 8.3%; for `CCOC(=O)c1sc(N)c(C(=O)Nc2ccccc2OC)c1C`, 60.2% (active).
In the case of `CCN(CC)C(=O)C1=C(C)NC(=S)NC1c1cccs1` (configuration not stated), the inhibition was -9%.
With `O=C(NNc1ccccn1)C(c1ccccc1)c1ccccc1` the figure was 50.2% (active).
With `O=S(=O)(O/N=C1\CCCc2ccccc21)c1ccccc1` the figure was -1.2%; with `COc1ccc(OC)c([C@@H]2OCCC=C[C@H]2C)c1`, -2.1%.
For `CCOc1ccc(/C=C/C(O)=C2/C(=O)NC3(C)CC2c2ccccc2O3)cc1OC` (configuration not stated) the value was -21.3%; for `COc1ccc(/C=N/Nc2cc(OC)ncn2)cc1`, 14.3%; for `CCOC(=O)c1c(N)sc(C(=O)OCCOC)c1C`, 51% (active).
Take `O=C(O)CCCN=Cc1c(O)c2ccccc2oc1=O`: the inhibition was 3.2%.
For `O=C(COc1ccccc1)NCC(=O)Nc1ccc(S(=O)(=O)NCc2ccco2)cc1` the value was 9.9%; for `Cc1ccc(C(=O)c2c(C)oc3c2C(=O)C(=O)c2ccccc2-3)cc1`, 73.3% (active).
For `NC(=O)CSC1=Nc2ccccc2C2=NC(c3ccccc3)C(=O)N12` (configuration not stated) the value was -8.5%; for `Cc1ccc2c(c1)/C(=N/N1C(=O)c3ccccc3C1=O)C(=O)N2`, -2.2%; for `CN(C)NC(=S)Nc1ccc2nc(-c3ccccn3)c(-c3ccccn3)nc2c1`, -8.4%.
With `CCc1ccc(OCC(=O)NC(C)(C)C)cc1` the figure was 2.4%.
Turning to `Cc1ccc(-c2nc3ccccc3c(=O)n2NC(=S)N(C)C)cc1`, the inhibition was 16.6%.
For `Cc1ccccc1NC(=O)C1c2cccc[n+]2CC(=O)N1c1c(C)cccc1C` (configuration not stated) the value was 91.6% (active); for `COc1cccc(NC(=S)Nc2cccnc2)c1`, 10.6%.
Take `Cc1c(C(=O)N/N=C/c2ccccc2)[nH]c2ccc(Cl)cc12`: the inhibition is 2.8%.
With `CCOC(=O)c1c(-c2ccc(C)s2)csc1NC(=O)c1cccs1` the figure was 1.1%; with `Nc1ccc(N2CCCCCC2)cc1`, -3.3%; with `CC(C)CC(C(=O)NC1CCCC1)N(Cc1cccs1)C(=O)c1snc(C(N)=O)c1N` (configuration not stated), 13%.
For `CN(C)C(=O)COc1ccc(Br)cc1` the value was 8.1%; for `CCOC(=O)N1CCN(Cc2cc(Cl)c3cccnc3c2O)CC1`, 54.9% (active).
For `O=C(O)CNC(=O)CC1S/C(=N/N=C2/NC(=O)CS2)NC1=O` (configuration not stated), the inhibition was 25.1%.
Consider `O=C(COC(=O)c1ccccc1Br)NCCC1=CCCCC1`, for which the inhibition was 5.8%.
In the case of `Cc1cc(SCC(=O)N/N=C/c2ccc(O)cc2O)c(C)cc1Br`, the inhibition was -12.7%.
As for `Cc1c(N=CC=Nc2c(C)n(C)n(-c3ccccc3)c2=O)c(=O)n(-c2ccccc2)n1C`, the inhibition is -0.3%.
As for `Cc1ccc(-c2nc(N)s[n+]2-c2ccccc2)cc1`, the inhibition is 106% (active).
For `O=C1NC(=Nc2ccccc2)c2ccc([N+](=O)[O-])cc21` the value was 28.5%; for `COC(=O)c1cccc(-n2cnnn2)c1`, -6.9%.
Turning to `CC1=CC(C)(C)Nc2ccc(OC(=O)CN3C(=O)CCC3=O)cc21`, the inhibition was 22%.
With `S=c1[nH]c2cc(Cl)ccc2s1` the figure was -15.2%; with `O=C(Cc1c[nH]c2ccccc12)NC1(C(=O)NC2CCCCC2)CCCCC1`, -4%; with `Cn1c(SCC(=O)N=Nc2c(O)[nH]c3ccccc23)nc2ccccc21`, 3.1%.
For `C/C(=N\NC(=O)Cc1ccccc1)c1cccs1` the value was 9.1%; for `COc1ccc(OC)c(NC(=O)CCNS(=O)(=O)c2cccs2)c1`, 0.3%; for `CC(C)N(CC#CCC(O)(c1ccccc1)C1CCCC1)CCO` (configuration not stated), 58.1% (active).
With `COc1cccc(NC(=O)C2CC(=O)n3cnnc3S2)c1` (configuration not stated) the figure was 51.1% (active); with `COc1ccc2ccccc2c1C1CC(=O)N2CN(C)CSC2=C1C#N` (configuration not stated), 54.3% (active); with `Cc1ccc(NC(=O)CSc2nnc(C)c(=O)n2N)cc1`, -5.9%.
Consider `O=C(NCc1ccco1)c1cnn2c1NC(c1ccc(Br)cc1)CC2C(F)(F)F` (configuration not stated), for which the inhibition was 27%.
For `CCOc1ccc(NC(=S)Nc2ccc(OCC)cc2)cc1` the value was 7.6%; for `COc1ccc(-n2nc([N+](=O)[O-])c(=NCCc3ccccc3)n2O)cc1`, 10%.
With `COc1ccc2c(c1)CC/C2=N\OC(=O)c1ccccc1C` the figure was -5%.
For `O=C(O)C1Sc2[nH]c(=O)sc2C2c3cc(Cl)ccc3OC(=O)C12` (configuration not stated) the value was 50.4% (active).
For `O=C(OC1CCOC1=O)c1cc(-c2ccccc2)nc2ccccc12` (configuration not stated), the inhibition was 8.9%.
With `Nc1cnc(Br)cc1Br` the figure was -8.6%; with `CCOc1cc(/C=C2\C(=O)N(c3ccc(C(N)=O)cc3)N=C2C)ccc1OC(=O)c1cccs1`, 59.8% (active); with `CN1c2ccsc2C(O)=C(C(=S)Nc2ccccc2)S1(=O)=O`, 19.6%.
Take `O=C(NC1CCCCCCC1)c1ccc2c(c1)N(Cc1ccc(F)cc1)C(=O)CS2=O` (configuration not stated): the inhibition is 0.6%.
With `COC(=O)c1c(NC(=S)Nc2ccc(F)cc2[N+](=O)[O-])sc2c1CCCCC2`, the inhibition is 63% (active).
For `CC[n+]1ccccc1/C=C/c1ccc(N(C)C)cc1` the value was 26.1%; for `COc1ccccc1NC(=O)Cc1csc(NC(=O)c2ccccc2)n1`, 5.9%.
Turning to `CC(=O)N(Cc1ccc(Br)cc1)c1cccc(C)c1C`, the inhibition was 5.3%.
For the compound `O=C(NCCN1CCCC1)c1ccc(Cn2c(=S)[nH]c3ccc(Br)cc3c2=O)cc1`, the inhibition is -24.9%.
In the case of `Cc1csc(NC(=O)C2CCCN(S(=O)(=O)c3ccc4c(c3)oc(=O)n4C)C2)n1` (configuration not stated), the inhibition was 13.4%.
With `O=C(/C=C/c1ccccc1)Nc1cccc(C(=O)O)c1` the figure was 8.9%; with `Cc1nn(C)c(C(=O)N/N=C/c2ccc(C(F)(F)F)cc2)c1[N+](=O)[O-]`, 1.6%; with `O=C1CN(C(=O)CSc2nc(-c3ccccc3)cs2)c2ccccc2N1`, -3.1%.
For `Cc1ccc(C(=O)CSc2n[nH]c(C)n2)cc1` the value was 48.5%; for `O=C(c1ccco1)N1CCn2c1nc1ccccc12`, -7.1%; for `O=c1[nH]c(=S)[nH]c2[nH]c(=S)[nH]c12`, 67.9% (active).
For `Cc1cc(C(=O)N2CCCC(C(=O)c3cccc4ccccc34)C2)nc(C)n1` (configuration not stated) the value was 6.1%; for `Cc1cc(=O)c2ccccc2s1`, -2.5%; for `CCOC(=O)CNC(=S)n1ncnc1N`, -9.1%.
As to `Nc1ccccc1N=c1ssnc1Cl`, the inhibition is 61.4% (active).
For `CCc1ccccc1N1CSC2=C(C#N)C(c3cc(OC)c(OC)cc3OC)CC(=O)N2C1` (configuration not stated) the value was 46%; for `CCc1ccc(NC(=S)Nc2ccc(S(=O)(=O)Nc3ncccn3)cc2)cc1`, -1.7%; for `COc1cc(C2NC(=O)NC(C)=C2C(=O)OC(C)C)ccc1OC(=O)c1ccco1` (configuration not stated), 1%.
For the compound `CCN(CC)CCN(C(=O)c1ccc([N+](=O)[O-])cc1)c1nc2ccc(OC)cc2s1`, the inhibition was 1.1%.
For `Cc1ccc(Nc2nc3ccccc3s2)cc1` the value was -5.9%.
For `O=C(/C=C/NNC(=O)c1ccc(Cl)cc1)c1ccccc1` the value was -4.1%.
For `CCOc1ccccc1-n1c(SCC(=O)NC2CCCC2)nnc1-c1ccoc1C` the value was 17.9%; for `CCOC(=O)N1CCN(CCC(=O)c2ccc(OC)cc2)CC1`, 0.1%.
On to `CCOC(=O)c1oc2ccccc2c1NC(=O)CN1CCOCC1`, for which the inhibition was -0.8%.
With `O=c1c(Cc2ccc(F)cc2)c(O)ccn1CCCn1ccnc1` the figure was 3%.
With `Cc1ccc(C)c(N(CC(=O)N/N=C/c2ccc(-c3ccc([N+](=O)[O-])cc3)o2)S(=O)(=O)c2ccccc2)c1` the figure was 10.6%.
With `C/C(=C\C(=O)c1cccnc1)Nc1ccc(O)cc1` the figure was 42.8%; with `CCOC(=O)c1c2ccc(OCC(=O)NN)cc2n2ccccc12`, 81.3% (active); with `COc1ccc2cc(/C(C)=N/NC(=O)C3CC3)ccc2c1`, -1.6%.
For `Nc1cccc2cnccc12`, the inhibition is 68.5% (active).
With `O=C(NCc1cccs1)c1cccc(Nc2nc3ccc(Br)cc3[nH]2)c1` the figure was 15.4%; with `COc1ccc(NC(=O)Nc2ccc3nccnc3c2)cc1`, -6.9%.
With `S=C(c1ccc(-c2ccccc2Cl)o1)N1CCOCC1` the figure was 70.8% (active); with `C[C@]12CC[C@@H]3c4ccc(O)cc4CC[C@H]3[C@@H]1CC[C@@H]2O`, -5.7%; with `CCCCNC(=O)CCC(=O)NNc1nc2ccccc2c2nc(C)nn12`, 6.3%.
Turning to `N#CC1=C2SCN(Cc3ccco3)CN2C(=O)CC1c1ccc(Cl)cc1` (configuration not stated), the inhibition was 28.7%.
As to `O=[N+]([O-])c1cc2oc3c(c2c(C=NCc2ccccc2)c1O)CCCC3`, the inhibition was 6.3%.

For the origin of these results see PubChem BioAssay AID1209 (Sanford-Burnham Center for Chemical Genomics, 2008).
